Vif-A3F inh: blocks the Vif interaction with APOBEC3F | HeLa A3F-eYFP + Vif (tagged APOBEC3F with the HIV-1 protein that degrades it), YFP fluorescence increase | Potency, µM (highest dose often 46.1 µM) | hit rate 0.2% among 390,000; further: nearly all actives have a fitted effect of over 65% in size
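HeLa cells stably expressing Vif plus C-terminally eYFP-tagged A3F were seeded, incubated overnight at 37 deg C, dosed with compound, incubated overnight again at 37 deg C. Yellow fluorescence (Ex 488/Em 500-530) reported blocked Vif-mediated A3F-eYFP degradation.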
Epigenetic derep: regulators of epigenetic silencing causing reporter derepression in mouse cells | murine LDR cells, GFP reporter derepression, 30 h | Potency, µM (top dose mostly 53.9 µM), most hits filed as activators | hit rate 0.2% among 280,000; further: nearly all actives have a fitted effect of over 60% in size
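Derepression of a silenced CMV-GFP reporter in murine LDR cells is scored by enumerating GFP-positive cells with a laser-scanning microplate cytometer after 30 hours of treatment at 37 C.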
Vif-A3G inh: Vif-A3G binding inhibition | hit rate 0.076% among 410,000 | HeLa A3G-eYFP + Vif (tagged APOBEC3G with the HIV-1 protein that degrades it), YFP fluorescence, overnight | Q9HC16 | Potency, µM (titrated, usually from 46.1 µM), hits mostly inhibitors; further: nearly all actives have a fitted effect of over 60% in size
Target sequence (Q9HC16 whole entry, looked up): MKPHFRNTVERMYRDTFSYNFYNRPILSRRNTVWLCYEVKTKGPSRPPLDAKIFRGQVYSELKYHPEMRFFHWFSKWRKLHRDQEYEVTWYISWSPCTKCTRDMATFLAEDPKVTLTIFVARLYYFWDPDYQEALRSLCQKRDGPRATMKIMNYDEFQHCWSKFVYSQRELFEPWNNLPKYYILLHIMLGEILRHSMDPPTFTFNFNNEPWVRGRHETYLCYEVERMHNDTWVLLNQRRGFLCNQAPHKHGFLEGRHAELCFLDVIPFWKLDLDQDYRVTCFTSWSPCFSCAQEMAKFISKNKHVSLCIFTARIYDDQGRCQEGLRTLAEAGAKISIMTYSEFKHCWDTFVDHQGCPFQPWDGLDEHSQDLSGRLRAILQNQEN
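Read-out is eYFP fluorescence (Ex 488/Em 500-530) from Vif-expressing HeLa A3G-eYFP cells; more signal means A3G escaped Vif-mediated degradation. Cells plated overnight, compound pinned in, incubated overnight at 37 deg C.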
HCC4017 viab: reduces HCC4017 lung cancer cell viability among epigenetic modulators; shares compounds with Epigenetic derep; HCC4017 NSCLC viability, CellTiter-Glo ATP luminescence, 72 h; Potency, µM (top dose mostly 46.1 µM), actives largely listed as cytotoxic; hit rate 30% among 45; AID 493071
H358 viab: reduces H358 lung cancer cell viability among epigenetic modulators; hit rate 30% among 45; shares compounds with Epigenetic derep; Potency, µM (doses to about 46.1 µM), hits mostly cytotoxic; H358 NSCLC viability, ATP luminescence, 72 h
Numbers stand for hits; 0 = inactive; ? = inconclusive; - = no result shown. Shown are actives, neighbours in structure and some others; about 0.34% of the full set was active somewhere. The call rests on the fitted dose curve; in most records, active means well fitted curve in the direction sought with a large enough effect; inconclusive means small, poorly fitted or top-dose-only effect, or another doubt; inactive means no such curve, though single readings can be large; an effect the other way counts as inactive or inconclusive.

SMILES	Vif-A3F inh	Epigenetic derep	Vif-A3G inh	others
C=CCN1CCc2cccc3c2C1Cc1ccc(O)c(O)c1-3 (stereo not given)	-	0	-
CC[C@@H]1CN2CCc3cc(OC)c(OC)cc3[C@@H]2C[C@@H]1C[C@H]1NCCc2cc(OC)c(OC)cc21	-	0	-
O=C(c1ccccc1)c1ccc2nc(N3CCN(c4ccc(F)cc4)CC3)c3nncn3c2c1	?	0	0
CN1CSC(=S)N(C)C1	0	8.9µM	0	HCC4017 viab=?;H358 viab=?
Cc1[nH]ccc2c1[nH]c1cc(=O)ccc12	0	?	0
CCC(C)N1C(=O)/C(=C\c2cc3c4c(c2)CCCN4CCC3)C(=O)NC1=S (stereo not given)	0	0	0
CCC(C)N1C(=O)/C(=C\c2ccc(N3CCCCCC3)cc2)C(=O)NC1=S (stereo not given)	22µM	0	0

Source: PubChem BioAssay
